Test results from PubChem BioAssay AID504766 (The Scripps Research Institute Molecular Screening Center, 2011).
The campaign covered roughly 340,000 compounds. About 3,400 (1%) were called active. The entries come from a sample that favours actives as a whole. A number with no mark means an inactive call.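 Rule for the calls: active = inhibition above the mean over all tested compounds plus 3 SD (cut at about 4.2% in these data); inactive = the rest.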

Target: Nuclear receptor subfamily 0 group B member 1 (Homo sapiens) (UniProt P51843)
Sequence (P51843 207-470 limits assumed): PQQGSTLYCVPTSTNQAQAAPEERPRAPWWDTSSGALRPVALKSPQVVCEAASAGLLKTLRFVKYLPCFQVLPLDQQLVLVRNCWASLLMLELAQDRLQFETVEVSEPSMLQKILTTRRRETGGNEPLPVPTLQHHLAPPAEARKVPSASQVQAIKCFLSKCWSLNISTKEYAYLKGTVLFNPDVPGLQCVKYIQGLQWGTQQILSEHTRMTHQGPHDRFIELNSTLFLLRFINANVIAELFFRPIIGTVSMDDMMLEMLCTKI
Experiment: relief of DAX1 transcriptional repression – cell-based, HEK293, Gal4-DAX1, luciferase luminescence, primary screen (AID 504766);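 note: 0% = DAX1-transfected cells with DMSO and 100% = empty-vector control cells with DMSO; inhibition shows as a rise in luminescence from relieved DAX1 repression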
Conditions: HEK293 Gal4-DAX1 luciferase reporter, at 6.75 µM, hits give high values

Structure (SMILES)	inhibition
NC(=O)c1c(NC(=O)c2ccccc2)sc2c1CCCC2	4.41% (active)
CC(C)NC(=O)Nc1ccc2c(c1)C(=O)N([C@H](C)CO)C[C@H](C)[C@@H](CN(C)Cc1ccc(C(F)(F)F)cc1)OCCCC[C@@H](C)O2	0.43%
O=S1(=O)CCN(Cc2ccccc2)CC1	-0.64%
CNS(=O)(=O)c1ccc(NC(=O)Nc2ccc3c(c2)OCO3)cc1	4.23% (active)
O=C(CSCc1ccccc1)Nc1ccccc1	7.09% (active)
O=C(CNC(=O)c1cc(=O)[nH]c2ccccc12)Nc1ccc(F)c(F)c1	7.53% (active)
Cc1ccc(S(=O)(=O)N2C[C@H]3C(=O)C[C@@H](c4cccc5ccccc45)N(S(=O)(=O)c4ccc(C)cc4)[C@H]3C[C@H]2c2ccc(Cl)cc2)cc1	-0.08%
O=C1c2ccccc2C(=O)c2c1cccc2N1CCN(CCO)CC1	0%
Cc1nnc(SC(C)C(=O)c2c[nH]c3ccccc23)n1C1CC1 (centres undefined)	0.71%
Cc1cccc(C)c1OCC(=O)NC(Cc1c[nH]c2ccccc12)C(=O)O (centres undefined)	0.88%
CC1(C)NC(=O)N(CC(=O)Nc2ccc(-c3ccccc3)cc2)C1=O	1.36%
CC(=O)c1cccc(NC(=O)C2COc3ccccc3O2)c1 (centres undefined)	2.01%
CN1CCn2cnc(C(=O)NCC(=O)OC(C)(C)C)c2C1=O	0.48%
CCN1C(=O)[C@H]2[C@@H](c3ccccc3)N[C@]3(CCCN(Cc4ccc(C)cc4)C3=O)[C@H]2C1=O	0.28%
CCOC(=O)N1CCN(Cc2nc(Cc3cccc(C(F)(F)F)c3)no2)CC1	4.88% (active)
O=C(Nc1ccc(Sc2ccc(Br)cc2)cc1)c1ccco1	-0.97%
COC(=O)C1=C(C)N(C)C(C)=C(C(=O)OC)C1c1cccc(Br)c1	-0.19%
CN(c1ccccc1)S(=O)(=O)c1ccc(C(=O)NCc2cccnc2)cc1	-0.1%
O=C(CN1C(=O)NC2(CCc3ccccc32)C1=O)NC1CCCCC1 (centres undefined)	-0.26%
CC1=C(C(=O)N2CCOCC2)CC(CC(=O)NCCN2CCOCC2)C(=O)N1CCC1=CCCCC1 (centres undefined)	1.93%
CC(NC(=O)C1CCC(CNc2c(N3CCOCC3)c(=O)c2=O)CC1)c1ccccc1 (centres undefined)	0.2%
CCOc1ccc2sc(NS(=O)(=O)c3ccc(N)cc3)nc2c1	2.57%
CCCCCCNC(=O)O[C@]12C[C@@H](C(=O)OC)[C@@H](C(=O)OC)C[C@@]1(O)CN(S(=O)(=O)c1ccc(C)cc1)C2	0.26%
Cc1ccc(Oc2nc3ccccc3n3c(C)nnc23)cc1	-0.82%
NC(=O)CSc1nnc(-c2cccc(S(=O)(=O)N3CCOCC3)c2)o1	0.86%
CNC(=O)C1CN(C(=O)c2cccc(S(=O)(=O)N3CCc4ccccc43)c2)c2ccccc2O1 (centres undefined)	-2.16%
Cn1c(=O)c([N+](=O)[O-])c(Oc2ccccc2)c2ccccc21	1.91%

Structure (SMILES)	inhibition
Nc1cccc(-c2cc(-c3ccccc3)nc(-c3cccc(N)c3)n2)c1	-0.66%
Cc1cccc(NC(=O)CN2C(=O)CNC2=O)c1	1.34%
CC1(c2cccc(Br)c2)NC(=O)N(CC(=O)NCCC2=CCCCC2)C1=O (centres undefined)	1.45%
N#Cc1c(C(F)(F)F)cc(-c2ccc(Cl)cc2)nc1SCC(=O)O	4.58% (active)
O=C(C[C@H]1C[C@H]2c3cc(NS(=O)(=O)c4ccc(F)cc4)ccc3O[C@H]2[C@H](CO)O1)NCc1cc(F)ccc1F	-0.52%
CCOC(=O)c1ccc(NC(=S)Nc2cc(C)cc(C)n2)cc1	1.42%
Nc1ccc2c(c1)C(O)c1ccc(Cl)cc1-2 (centres undefined)	1.37%
COc1cc(C(=O)N2CCOC23CCN(Cc2ccccc2)CC3)cc(OC)c1OC	2.69%
C[C@H]1CN([C@@H](C)CO)C(=O)CCCn2cc(nn2)CO[C@@H]1CN(C)S(=O)(=O)c1cccs1	-0.09%
Cc1cccc(OCC(=O)Nc2ccccc2F)c1	5.58% (active)
CC(C)Sc1ncnc2c1cnn2-c1ccccc1	6.85% (active)
CC(Sc1ncnc2c1cnn2-c1ccccc1)C(=O)Nc1ccc(N2CCOCC2)cc1 (centres undefined)	-0.48%
O=C(NCc1ccc(F)cc1)C1CCC(CNc2c(N3CCOCC3)c(=O)c2=O)CC1 (centres undefined)	5.78% (active)
COC(=O)N(C)C[C@@H]1OCc2cnnn2CCCC(=O)N([C@@H](C)CO)C[C@@H]1C	1.06%
O=[N+]([O-])c1cccc(/C=N/Nc2ncc(Br)cn2)c1	3.56%
N#CC1(Nc2ccc3c4c(cccc24)CC3)CCCCC1	-0.16%
O=Cc1ccc(OCc2cn3ccccc3n2)cc1	7.12% (active)
CCN(CC)C(=O)C1=C(C)N(Cc2ccc(F)cc2)C(=O)C(CC(=O)NCc2cccc3ccccc23)C1 (centres undefined)	-0.64%
Nc1ccc(-c2nnc(-c3ccccc3)o2)cc1	4.37% (active)
CCOc1ccc(NC(=O)c2cc(C)nc3ccccc23)cc1	0.49%
CCCc1c(C)nc2scc(-c3ccc(Cl)cc3)n2c1=O	1.4%
COc1ccc(-c2noc(CCC(=O)N3CCN(c4cccc(C)c4)CC3)n2)cc1	0.39%
COCCNC(=O)COc1ccc(N(C)S(=O)(=O)c2ccc3ccccc3c2)cc1	-1.92%
O=C(CSc1nc2ccccc2s1)Nc1ccc(C(=O)O)cc1	4.73% (active)
O=C(CCN1CCCCC1)Nc1ccc(F)c(F)c1	0.27%
CCc1ccccc1NC(=O)CN1CCN(C(=O)c2cc(C3CC3)nn2-c2ccccc2)CC1	-0.77%
O=C(NCCOc1ccccc1)N1[C@H]2CC[C@@H]1C=C(c1ccc(F)cc1OCc1ccccc1)C2	0.36%
